# Source: PubChem BioAssay (NCI)
# About 83,000 compounds went through this panel and 20% of them were active in at least one assay; those are over-represented in the sample as a whole.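 Negative percent growth values reflect cell death: -40 means 40% of the cells present at the start died, and -100 means all died.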 A number with no mark means an inactive call. The source made the active and inactive calls. The calls were made as follows: active = growth percent below 10; inactive = the rest.
# Key:
# Assay in all cases: NCI-60 one-dose screen, 48 h (100 = growth as untreated, 0 = no growth, -100 = all killed)
# SK-MEL-2 melanoma = settings: 10 µM unless noted
# EKVX NSCLC = settings: 10 µM unless noted
# SN12C renal = settings: 10 µM unless noted
# UO-31 renal = settings: 10 µM unless noted
# TK-10 renal = settings: 10 µM unless noted
# ACHN renal = settings: 10 µM unless noted
# CAKI-1 renal = settings: 10 µM unless noted
# A498 renal = settings: 10 µM unless noted
# CCRF-CEM leukemia = settings: 10 µM unless noted
# MOLT-4 leukemia = settings: 10 µM unless noted
# RPMI-8226 leukemia = settings: 10 µM unless noted
# OVCAR-8 ovarian = settings: 10 µM unless noted
# OVCAR-5 ovarian = settings: 10 µM unless noted
# SK-OV-3 ovarian = settings: 10 µM unless noted
# IGROV1 ovarian = settings: 10 µM unless noted
# OVCAR-3 ovarian = settings: 10 µM unless noted
# HS 578T breast = settings: 10 µM unless noted
# NCI/ADR-RES ovarian = settings: 10 µM unless noted
# OVCAR-4 ovarian = settings: 10 µM
# SR leukemia = settings: 10 µM unless noted
SMILES,growth (SK-MEL-2 melanoma),growth (EKVX NSCLC),growth (SN12C renal),growth (UO-31 renal),growth (TK-10 renal),growth (ACHN renal),growth (CAKI-1 renal),growth (A498 renal),growth (CCRF-CEM leukemia),growth (MOLT-4 leukemia),growth (RPMI-8226 leukemia),growth (OVCAR-8 ovarian),growth (OVCAR-5 ovarian),growth (SK-OV-3 ovarian),growth (IGROV1 ovarian),growth (OVCAR-3 ovarian),growth (HS 578T breast),growth (NCI/ADR-RES ovarian),growth (OVCAR-4 ovarian),growth (SR leukemia)
C=C(CC(=O)OC)C(C)=O,118%,99%,100%,88.2%,107%,109%,101%,95.1%,118%,95.2%,120%,107%,112%,103%,101%,106%,96.5%,113%,,
CCOC(=O)c1nn(C2CCCCO2)c2ccc(NS(=O)(=O)c3ccc(C)cc3)cc12 (stereo unspecified),106%,102%,93.6%,82.7%,111%,94.3%,77.8%,62.9%,98.9%,86.2%,98.3%,96.9%,110%,,102%,104%,94.9%,99.6%,87.2%,
Cc1cc2c(C(C)C)c(O)c(O)c(C=NCc3ccoc3)c2c(O)c1-c1c(C)cc2c(C(C)C)c(O)c(O)c(C=NCc3ccco3)c2c1O,45.4%,23.6%,40.5%,36.2%,45.8%,25.3%,54%,80.1%,21%,14.5%,33.5%,30.2%,68.9%,54.4%,46.5%,25.9%,45%,44.4%,31.2%,
Cc1ccc(-n2nc3n(/c2=N\C(=O)NS(=O)(=O)c2ccc(C)cc2)CCN3C2=NCCN2)cc1,109%,99.5%,97%,84.1%,101%,94.5%,90%,93.5%,107%,112%,106%,103%,95.4%,99.1%,104%,109%,99.7%,105%,,
Oc1ccc(N=Nc2nccs2)c(O)c1,97.7%,41.4%,73.7%,39.2%,60.3%,30.3%,25.9%,225%,19.5%,11.8%,20.1%,36.4%,87.5%,78.2%,42.9%,-1.86% (active),80.2%,12.4%,25.9%,
N#C/C(C(=O)c1ccccc1)=C1/C(=O)Nc2ccccc21,106%,99.4%,93.1%,73.4%,118%,98%,78.8%,89%,103%,90.4%,112%,97.2%,101%,85.3%,,108%,91.4%,103%,,112%
Nc1ccc(NC(=O)c2ccccc2)c2c1C(=O)c1ccccc1C2=O,108%,76.3%,97.8%,74.2%,96.1%,92.6%,96.7%,113%,91.1%,106%,102%,96.9%,117%,112%,,96.5%,,99.6%,,96.8%
COc1cc(/C=C/C(=O)/C=C/c2ccc(-n3ccnc3)cc2)ccc1O,106%,97.9%,76.6%,-25.7% (active),101%,48.3%,91.5%,96.8%,37.1%,33.4%,-5.38% (active),29.2%,100%,91.5%,,34.4%,86%,99%,,25.1%
COc1ccc(NC(=S)NNc2ccc(-c3ccc(OC)c(OC)c3)nn2)cc1,106%,104%,100%,83.3%,105%,102%,77%,83.4%,103%,96.3%,103%,101%,103%,,103%,110%,95.8%,111%,100%,
COc1c(C(C)=O)c(OCCCCOc2c(C(C)=O)c(OC)c3ccoc3c2OC)c(OC)c2occc12,42%,56.7%,88.1%,124%,43.8%,75.7%,68%,81.1%,58%,36.2%,47.3%,45.3%,120%,105%,,61.4%,93.9%,22.9%,59.2%,
